Rows were chosen to be rich in hits. Some 4.7% of all compounds tested hit in one or more screens of this group.
TIM10 inh: growth inhibitors of isogenic TIM10 control yeast, primary screen, counter-screen for tim10-1 yeast inhibitor project, luminescence, uHTS; S. cerevisiae TIM10 strain growth, BacTiter-Glo luminescence, 24 h; 330,000 compounds, 1.4% hits; AID 463195, 2010; inhibition, % at 10 µM;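 active means inhibition of 40% or more at the single tested concentration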;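 further: wild-type TIM10 isogenic control strain grown at permissive 25 °C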
SKKanGAS inh: S. pyogenes SKKanGAS growth inhibitors in kanamycin, primary screen, streptokinase expression inhibitor project, SKKanGAS strain, BacTiter-Glo luminescence | 6 h | inhibition, % at 7.5 µM | 300,000 compounds, 1.3% hits | AID 1662, 2009;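 active means mean replicate score, as percent of positive control median, at least 50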;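 further: strain carries kanamycin resistance gene driven by streptokinase promoter and grows in 40 µg/ml kanamycin; loss of luminescence reflects streptokinase promoter inhibition or plain growth inhibition; 0% = median of DMSO wells and 100% = positive control at its reference dose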
tim23-1 inh: growth inhibitors of tim23-1 mutant yeast, primary screen, luminescence, uHTS; inhibition, % at 20 µM; 330,000 compounds, 1.3% hits; S. cerevisiae tim23-1 growth, BacTiter-Glo luminescence, 24 h;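 active means growth inhibition of the mutant yeast at or above 50%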;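 further: temperature-sensitive mutant grown at 25 °C; plate controls were DMSO-treated mutant yeast for no effect and medium wells lacking yeast for full effect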
EBI2 block: EBI2 receptor antagonists, beta-arrestin recruitment, primary screen, cell-based, luminescence, 7a,25-OHC stimulation, uHTS | G-protein coupled receptor 183 (Homo sapiens), P32249 | 7a,25-OHC stimulated | inhibition, % at 5 µM | 360,000 compounds, 0.81% hits | AID 651636, 2012; in the data active means inhibition above about 38%;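 further: enzyme fragment complementation signal reports receptor beta-arrestin coupling in cells; 0% = agonist plus DMSO wells and 100% = wells without agonist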
Target sequence (P32249 whole entry, looked up, the tested form may be a part): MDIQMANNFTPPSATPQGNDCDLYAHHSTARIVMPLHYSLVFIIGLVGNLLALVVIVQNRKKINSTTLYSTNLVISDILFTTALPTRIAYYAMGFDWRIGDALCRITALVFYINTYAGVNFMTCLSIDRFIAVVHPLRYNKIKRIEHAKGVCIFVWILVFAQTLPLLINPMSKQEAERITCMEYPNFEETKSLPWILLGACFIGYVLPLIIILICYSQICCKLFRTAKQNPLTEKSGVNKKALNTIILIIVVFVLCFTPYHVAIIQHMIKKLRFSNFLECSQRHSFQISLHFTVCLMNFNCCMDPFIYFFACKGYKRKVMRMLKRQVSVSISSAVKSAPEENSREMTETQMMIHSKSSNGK
PfHsp90 yeast 2: growth inhibition of PfHsp90-expressing yeast, primary screen, antimalarial PfHsp90 inhibitor project, S. cerevisiae, BacTiter-Glo luminescence, single point, set 2; inhibition, % at 9.4 µM; BacTiter-Glo ATP, 48 h; yeast lacking PDR1 and PDR3 efflux regulators; AID 504621, 2011; 310,000 compounds, 0.32% hits;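 active means every replicate shows inhibition above about 80%, whatever the replicate mean, limit read from the data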;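 further: 0% = DMSO neutral controls and 100% = 20 µM radicicol positive controls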
tim10-1 inh: growth inhibitors of tim10-1 mutant yeast, primary screen, luminescence, uHTS; S. cerevisiae tim10-1 ts strain growth, BacTiter-Glo, 24 h; inhibition, % at 20 µM; 330,000 compounds, 2.2% hits;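 active means inhibition of at least 40%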;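 further: mutant grown at 25 °C; 0% = DMSO wells with yeast and 100% = wells holding no yeast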
EBI2 conf: EBI2 antagonist hit retest, beta-arrestin, confirmation, cell-based, single concentration, luminescence, 7a,25-OHC stimulation; shares compounds with EBI2 block; 7a,25-OHC antagonism; inhibition, % at 5 µM; 2,400 compounds, 29% hits;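 active means inhibition of at least 50%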
EBI2 ag: EBI2 agonist activity of antagonist hits, confirmation, counter-screen for EBI2 antagonist project, cell-based, single concentration, agonist mode, luminescence | shares compounds with EBI2 block | EBI2-expressing cells, 60 min; 0% vehicle, 100% 7α,25-dihydroxycholesterol control | activation, % at 5 µM | 2,400 tested, under 10 active | AID 652000, 2013;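 active means activation of at least 50%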
bGal counter: E. coli beta-galactosidase enzyme inhibition, confirmation, counter-screen for EBI2 antagonist project, biochemical, luminescence, single concentration | 2,400 compounds, 1% hits | AID 652176, 2013 | shares compounds with EBI2 block | inhibition, % at 5 µM | purified beta-galactosidase, luminescent Galacton Star, 15 min;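 active means replicate-average signal at least 3 plate SD below neutral wells, shown as high inhibition, flagging enzyme-inhibiting false positives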;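 further: 0% = DMSO wells with enzyme and 100% = wells lacking enzyme; higher means stronger loss of beta-gal luminescence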
* = called active by the depositor; . = not tested or not shown.

SMILES	TIM10 inh	SKKanGAS inh	tim23-1 inh	EBI2 block	PfHsp90 yeast 2	tim10-1 inh	EBI2 conf	EBI2 ag	bGal counter
Cc1ccc(OCC(=O)N2CCN(Cc3cccnc3)CC2)cc1	-3.2	-0.8	13.6	52.7*	0.4	6.6	13.2	-0.7	-8.0
CCOC(=O)[C@]12Cc3c(cc(OC)c(OC)c3OC)[C@H]1N(C1CCCCC1)C(=O)c1ccccc12	.	.	.	71.4*	.	.	-0.8	6.0	-10.6
O=C(COc1ccc(Br)cc1)N1CCN(Cc2c[nH]c3ccccc23)CC1	11.9	-1.1	13.2	81.3*	2.1	30.1	53.9*	1.1	8.8
O=C(COc1ccccc1)N1CCN(C2CC3CCC2C3)CC1 (configuration not stated)	-3.3	-0.2	4.1	36.7	11.4	20.3	.	.	.
Cc1ccc(OCC(=O)NCCN2CCN(C(=O)COc3ccc(C)cc3)CC2)cc1	-10.2	0.0	16.2	35.3	10.7	5.4	.	.	.
CCc1ccc(OCC(=O)N2CCN(Cc3ccc4c(c3)OCO4)CC2)cc1	-6.3	-4.7	28.2	82.0*	-13.5	14.2	52.9*	0.4	5.6
COc1ccc(OCC(=O)N2CCN(Cc3nc4cc([N+](=O)[O-])ccc4n3C)CC2)cc1	6.1	-5.9	-28.0	73.7*	.	-5.9	38.1	-1.8	-7.7
O=C(COc1ccc(Br)cc1)N1CCN(C2CCCC2)CC1	-9.4	-6.7	22.8	85.2*	4.7	-9.5	81.5*	-1.4	-6.7
CCOC(=O)[C@]12Cc3cc(OC)ccc3[C@H]1N(CC(=O)OC)C(=O)c1ccccc12	.	.	.	1.6	.	.	.	.	.
CCOC(=O)[C@]12Cc3cc(C)ccc3[C@H]1N(C1CCCCC1)C(=O)c1ccccc12	.	.	.	60.1*	.	.	6.6	2.2	-11.5
CCOC(=O)C1(c2ccccc2)CCN(CCC(=O)Nc2ccc(OC)cc2)CC1	.	.	.	51.9*	.	.	41.2	3.9	3.5
O=C(COc1ccc(Cl)cc1)N1CCN(Cc2ccc([N+](=O)[O-])cc2)CC1	17.6	2.4	5.1	94.3*	8.1	25.4	78.5*	-0.3	5.3
C/C(=N\Nc1ccccc1)c1c(O)n(Cc2ccccc2)c(=O)[nH]c1=O	4.7	1.7	25.4	-5.6	-4.0	6.9	.	.	.
CCOC(=O)[C@]12Cc3ccc(C)cc3[C@H]1N(C1CCCCC1)C(=O)c1ccccc12	.	.	.	64.4*	.	.	10.8	0.6	-7.6
C1=CC(Cc2cncs2)c2ccccc21 (configuration not stated)	-1.5	.	0.7	-5.0	-3.6	7.6	.	.	.
CCOC(=O)C1(c2ccccc2)CCN(CCC(=O)Nc2cccc(Br)c2)CC1	-2.6	.	-12.1	59.1*	-3.3	-43.2	26.8	0.4	0.9
CC(C)(O)/C=C/C(=O)C(C)(O)C1C(O)CC2(C)C3CC=C4C(C=C(O)C(=O)C4(C)C)C3(C)C(=O)CC12C (configuration not stated)	.	.	.	-60.7	-5.2	.	.	.	.
Cc1ccc(OCC(=O)N2CCN(C3CCC(c4ccccc4)CC3)CC2)cc1 (configuration not stated)	19.4	-1.0	-357.3	82.1*	.	-12.7	64.3*	1.6	1.8
CCOC(=O)C1(c2ccccc2)CCN(CCC(=O)Nc2ccc(C(=O)OC)cc2)CC1	2.4	.	13.7	13.1	-17.4	-3.8	.	.	.

Screening results from PubChem BioAssay.
